Data on 14 compounds can be found in PubChem BioAssay (NCI).

About 83,000 compounds went through this panel and 20% of them were active in at least one assay; those are over-represented in the sample as a whole.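 Results are percent growth after 48 hours of single-concentration exposure. 100 means growth as in untreated cells, lower positive values show inhibition; negative values down to -100 show cell death.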 A number with no mark means an inactive call. Calls of active or inactive are those of the source. How the source made its calls: active means growth percent below 10; inactive means the rest.

The assay has as its system MCF7 breast. Nature of the assay: NCI-60 one-dose screen, 48 h (100 = growth as untreated, 0 = no growth, -100 = all killed). To be noted: 10 µM.
In the case of `Nc1ccc(-c2cccs2)cc1NC(=O)c1ccc(CCCC(=O)Nc2ccc(C3CC3N)cc2)cc1` (centres undefined), the growth was 18.8%.

Turning to `CCCc1cn(CC(=O)Nc2nc3ccccc3s2)nn1`, the growth was 100%. Consider `O=C(CCCCCCC(=O)Nc1ccccc1)NO`, for which the growth is 9.87% (active). Turning to `O=[N+]([O-])c1ccc(/C(=C/c2ccccc2)[n+]2ccccc2)cc1`, the growth is 98.7%. Consider `Oc1cccc(-c2nc3sccn3c2-c2ccncn2)c1`, for which the growth was 76.7%. Take `COc1ccc(/C(=N\N)C(=O)c2ccccc2)cc1` (tested in a mixture with another compound): the growth was 92.4%. To `COc1ccc(C(=O)N/N=C/c2cc(C(F)(F)F)ccc2Cl)cc1` belongs 60.3%. Under `OCC1OC2C(NC(=S)N2c2ccccc2)C(O)C1O` (centres undefined) stands 103%; under `COc1cc2cc(Oc3ccc(NC(=O)Nc4cccc(C(F)(F)F)c4)cc3)c(C)nc2cc1OC`, 6.81% (active).

Turning to `Cc1c2c[n+](C(C)C)ccc2c(C)c2c1[nH]c1ccccc12`, the growth was 3.87% (active).

Take `CC(=O)Nc1ccc(S(=O)(=O)c2ccnc3cc(Cl)ccc23)cc1`: the growth was 57.8%. With `CS(=O)(=O)c1nccc(-c2c(-c3cccc(OCCN4CCOCC4)c3)nc3sccn23)n1`, the growth is 69.3%. Turning to `COc1ccc(Cc2cnc(N)nc2N)cc1OC`, the growth was 100%.

On to `C=CCN(CC=C)C(=O)[C@H](CC)[C@@H]1CC[C@@H](C)[C@@H]([C@H](C)[C@@H](O)[C@@H](C)C(=O)[C@H](CC)C2O[C@]3(C=CC(=O)[C@]4(CC[C@@](C)([C@H]5CC[C@](O)(CC)[C@H](C)O5)O4)O3)[C@H](C)C[C@@H]2C)O1` (some centres undefined), for which the growth was 8.84% (active).
